For 9 compounds, growth results are on record in PubChem BioAssay (NCI).

Some test systems named below: SR leukemia; RPMI-8226 leukemia; OVCAR-8 ovarian; OVCAR-5 ovarian; OVCAR-4 ovarian; SK-OV-3 ovarian; IGROV1 ovarian; OVCAR-3 ovarian; HS 578T breast; T-47D breast; BT-549 breast; MDA-MB-435 melanoma; SW-620 colon; HCT-116 colon; HCC-2998 colon; KM12 colon; MCF7 breast; NCI/ADR-RES ovarian.
Common to all, as to experiment: NCI-60 one-dose screen, 48 h (100 = growth as untreated, 0 = no growth, -100 = all killed)
Common to all, as to settings: 10 µM unless noted

The structures appear in SMILES notation. Compounds without any hit were thinned out: in the full panel of roughly 83,000, 20% have a hit.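 Plates (96-well) were seeded with cells, treated with compound at one concentration, and incubated for 48 hours before percent growth was determined.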 A number with no mark means an inactive call. The source made the active and inactive calls. Rule for the calls: active = growth percent below 10; inactive = the rest.

On to `O=[N+]([O-])c1cnc(Sc2ccncn2)s1`, for which the growth in the assay on SR leukemia was -69.7% (active); with RPMI-8226 leukemia, -64.1% (active); in the assay with OVCAR-8 ovarian, 73.3%; with OVCAR-5 ovarian, 94.1%; in the assay on OVCAR-4 ovarian, 53.9%; in the assay on SK-OV-3 ovarian, 114%. Besides, the growth in the assay on IGROV1 ovarian is -80.7% (active); in the assay on OVCAR-3 ovarian it was -95.5% (active); in the assay with HS 578T breast, 58%; in the assay on T-47D breast, -13.9% (active); in the assay on BT-549 breast, 103%; with MDA-MB-435 melanoma, 27.2%. Besides, the growth in the assay with SW-620 colon is -80.9% (active); with HCT-116 colon, -48.5% (active); in the assay with HCC-2998 colon it was 6.85% (active); in the assay with KM12 colon, 75.9%.

`CC(C)(C)n1cc(-c2ccnc(NCCNS(=O)(=O)c3ccc(Cl)cc3)c2)c(-c2cccc(O)c2)n1`: the growth is 24.9% with SR leukemia; 23.8% in the assay on RPMI-8226 leukemia; 65.1% in the assay with OVCAR-8 ovarian; 80.9% with OVCAR-5 ovarian; 53.5% with OVCAR-4 ovarian; 90.4% in the assay with SK-OV-3 ovarian. For the same compound, the growth is 79.1% with IGROV1 ovarian; 72.5% in the assay with OVCAR-3 ovarian; 66% in the assay on HS 578T breast; 38% in the assay on T-47D breast; 71.2% with MDA-MB-435 melanoma; 28% with SW-620 colon. The growth was 28.2% in the assay on MCF7 breast, 45.4% in the assay with HCT-116 colon, 36.7% with HCC-2998 colon and 42.5% with KM12 colon.

As for `C=C1CCC2C3(C)COC(c4ccc(N(C)C)cc4)OC3CCC2(C)C1C/C=C1/C(=O)OCC1O` (stereo not given), the growth in the assay on SR leukemia is 21.9%; in the assay on RPMI-8226 leukemia it was -52.9% (active); in the assay on OVCAR-8 ovarian it was 47.5%; in the assay on OVCAR-5 ovarian, 96.3%; in the assay on OVCAR-4 ovarian it was 68.3%; in the assay with SK-OV-3 ovarian, 84%. For the same compound, the growth in the assay with IGROV1 ovarian was 39.3%; with NCI/ADR-RES ovarian, 65.1%; with T-47D breast, 52.1%; with BT-549 breast, 46.4%; in the assay on MDA-MB-435 melanoma, 7.31% (active); in the assay with SW-620 colon it was 26%. The growth with MCF7 breast was 29.5%; in the assay with HCT-116 colon, 21.6%; in the assay on HCC-2998 colon, 112%; in the assay on KM12 colon it was 54.6%.

As to `CCN(CC)c1ccc(N=O)cc1`, the growth in the assay with SR leukemia was 26.5%; in the assay on RPMI-8226 leukemia, 91.3%; with OVCAR-8 ovarian it was 55.4%; in the assay with OVCAR-5 ovarian, 103%; in the assay on OVCAR-4 ovarian it was 66.7%; in the assay on SK-OV-3 ovarian, 96%. In addition, the growth was 15% with IGROV1 ovarian; 28.5% with OVCAR-3 ovarian; 93% in the assay with HS 578T breast; 44.9% in the assay on T-47D breast; 79.7% in the assay with BT-549 breast; 66.9% in the assay on MDA-MB-435 melanoma. In addition, the growth in the assay with SW-620 colon was -61.1% (active); with MCF7 breast it was 51.8%; with HCT-116 colon, 37.9%; in the assay on HCC-2998 colon, 86.5%; in the assay with KM12 colon, 40.3%.

As to `O=S(=O)(c1ccc(OCCO)cc1)c1ccc(OCCO)cc1`, the growth with SR leukemia is 99.4%; with RPMI-8226 leukemia it was 81%; in the assay with OVCAR-8 ovarian, 102%; in the assay on OVCAR-5 ovarian, 101%; in the assay on OVCAR-4 ovarian, 111%; in the assay with SK-OV-3 ovarian, 118%. Besides, the growth with IGROV1 ovarian is 87.5%; in the assay with NCI/ADR-RES ovarian it was 103%; with T-47D breast, 120%; with BT-549 breast it was 109%; in the assay on MDA-MB-435 melanoma, 102%; in the assay with SW-620 colon it was 94.6%. For the same compound, the growth in the assay with HCT-116 colon was 101%.

As to `C/C(=N/NC(=S)Nc1ccccc1)c1nc2ccc(Cl)cc2[nH]1`, the growth in the assay on SR leukemia was -36.1% (active); in the assay with RPMI-8226 leukemia, 5.52% (active); in the assay with OVCAR-8 ovarian, -39.8% (active); with OVCAR-5 ovarian, -35.8% (active); in the assay with OVCAR-4 ovarian, -79.3% (active); with SK-OV-3 ovarian, -17.7% (active). Also, the growth is 7.58% (active) in the assay on IGROV1 ovarian; -59.5% (active) with OVCAR-3 ovarian; -12.7% (active) with NCI/ADR-RES ovarian; -68.3% (active) in the assay with T-47D breast; -94.9% (active) in the assay with BT-549 breast; -84.5% (active) in the assay on MDA-MB-435 melanoma. Moreover, the growth is -76.9% (active) in the assay with SW-620 colon; -85.4% (active) in the assay with MCF7 breast; -27% (active) with HCT-116 colon; -89.9% (active) in the assay on HCC-2998 colon; -82.5% (active) in the assay with KM12 colon.

As to `O=c1[nH]c(-c2ccccc2)nc(CN2CCCCC2)c1O`, the growth was 85.1% with SR leukemia; 97.6% in the assay on RPMI-8226 leukemia; 107% in the assay with OVCAR-8 ovarian; 110% in the assay on OVCAR-5 ovarian; 110% in the assay with OVCAR-4 ovarian; 114% in the assay with SK-OV-3 ovarian. Further, the growth with IGROV1 ovarian was 128%; in the assay with OVCAR-3 ovarian, 110%; with HS 578T breast, 104%; in the assay on BT-549 breast, 109%; in the assay with MDA-MB-435 melanoma, 110%; in the assay with SW-620 colon, 104%. Besides, the growth is 104% in the assay on MCF7 breast, 105% with HCT-116 colon, 100% with HCC-2998 colon and 108% in the assay with KM12 colon.

For the compound `Brc1cccc(-c2cc(-c3ccc4nccnc4c3)[nH]n2)c1`, the growth with SR leukemia was 33.8% [25 µM]; in the assay with RPMI-8226 leukemia, 20.3% [25 µM]; with OVCAR-8 ovarian it was 29.3% [25 µM]; with OVCAR-5 ovarian, 38.2% [25 µM]; in the assay with OVCAR-4 ovarian, 48.3% [25 µM]; in the assay on SK-OV-3 ovarian, 33.2% [25 µM]. For the same compound, the growth is 27.8% [25 µM] in the assay with IGROV1 ovarian; 4.18% [25 µM] (active) in the assay on OVCAR-3 ovarian; 13.7% [25 µM] with HS 578T breast; 34.5% [25 µM] with T-47D breast; 65.5% [25 µM] in the assay with BT-549 breast; -54.1% [25 µM] (active) with MDA-MB-435 melanoma. For the same compound, the growth is 28.1% [25 µM] in the assay on SW-620 colon; 14.1% [25 µM] in the assay on MCF7 breast; 9.21% [25 µM] (active) with HCT-116 colon; 40.2% [25 µM] in the assay with HCC-2998 colon; 14.7% [25 µM] in the assay on KM12 colon.

With `N/C(=N\C(N)=N\c1nc2ccccc2s1)c1cccc(Br)c1`, the growth is 33.2% in the assay on SR leukemia; 83.3% in the assay with RPMI-8226 leukemia; 72.6% in the assay with OVCAR-8 ovarian; 95.2% in the assay on OVCAR-5 ovarian; 107% in the assay with OVCAR-4 ovarian; 129% in the assay on SK-OV-3 ovarian. Further, the growth in the assay with IGROV1 ovarian was 66.4%; with OVCAR-3 ovarian, 103%; with HS 578T breast, 103%; in the assay on T-47D breast it was 52.1%; in the assay on BT-549 breast, 79.1%; in the assay on MDA-MB-435 melanoma, 93.8%. Also, the growth is 102% with SW-620 colon; 77.4% in the assay on MCF7 breast; 61.2% in the assay with HCT-116 colon; 108% in the assay with HCC-2998 colon; 66.5% in the assay with KM12 colon.
